From the supplement of paper PMC6555819

Legend:
Test in all cases: PBM binding z-score (relative to random genomic background probes); higher = stronger binding; sequences stand for … in GC…GCGATTGACAGCGTAGAATGAAGG
[1] = system: PPARg:RXRa DBDmut IVT, anti-RXR (DBD mutation: RXRa K156A/R161A, NR concentration 270 nM, RXRa partner concentration 90 nM)
How it was run: (§1)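 Each nuclear receptor dimer, without ligand, was incubated for 1 h on custom Agilent 4×180K protein-binding microarrays. Binding was detected with antibodies against each partner (one per run), and scanned fluorescence was regression-normalized. The binding z-scores are referenced to random human genomic background probes.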

[2] = system: PPARg:RXRa IVT, anti-PPARg (NR concentration 270 nM, RXRa partner concentration 90 nM)
How it was run: as §1

[3] = system: PPARg DBDmut:RXRa IVT, anti-PPARg (DBD mutation: PPARg1 K132A/R137A, NR concentration 270 nM, RXRa partner concentration 90 nM)
How it was run: as §1

[4] = system: PPARg DBDmut IVT, anti-PPARg (DBD mutation: PPARg1 K132A/R137A, NR concentration 270 nM)
How it was run: as §1

[5] = system: PPARg homodimer (NR concentration 180 nM)
How it was run: as §1

[6] = system: PXR:RXRa (NR concentration 270 nM, RXRa partner concentration 90 nM)
How it was run: as §1

[7] = system: PXR homodimer (NR concentration 270 nM)
How it was run: as §1

[8] = system: RARa:RXR (NR concentration 270 nM, RXRa partner concentration 90 nM)
How it was run: as §1

[9] = system: RARa homodimer (NR concentration 270 nM)
How it was run: as §1

[10] = system: RARb:RXRa (NR concentration 270 nM, RXRa partner concentration 90 nM)
How it was run: as §1

[11] = system: RARb homodimer (NR concentration 270 nM)
How it was run: as §1

[12] = system: RARg:RXRa (NR concentration 270 nM, RXRa partner concentration 90 nM)
How it was run: as §1

[13] = system: RARg homodimer (NR concentration 270 nM)
How it was run: as §1

[14] = system: RXRa DBDmut IVT, anti-RXR (DBD mutation: RXRa K156A/R161A, NR concentration 90 nM)
How it was run: as §1

[15] = system: RXRa homodimer (NR concentration 180 nM)
How it was run: as §1

[16] = system: THRa:RXRa (NR concentration 90 nM, RXRa partner concentration 90 nM)
How it was run: as §1

[17] = system: THRa homodimer (NR concentration 90 nM)
How it was run: as §1

[18] = system: VDR homodimer (NR concentration 270 nM)
How it was run: as §1

Sequence	PBM binding z-score [1]	PBM binding z-score [2]	PBM binding z-score [3]	PBM binding z-score [4]	PBM binding z-score [5]	PBM binding z-score [6]	PBM binding z-score [7]	PBM binding z-score [8]	PBM binding z-score [9]	PBM binding z-score [10]	PBM binding z-score [11]	PBM binding z-score [12]	PBM binding z-score [13]	PBM binding z-score [14]	PBM binding z-score [15]	PBM binding z-score [16]	PBM binding z-score [17]	PBM binding z-score [18]
TCCTATAGGTAAATGCTAGGTGAAAGTCCGATCT	2.2	1.3	0.193	0.879	-0.495	0.0422	-0.266	0.694	0.208	0.523	0.372	0.374	0.00496	1.14	0.554	1.55	0.305	-0.299
ACTATTAGTTGAGACGAGGGCAACCGGTAGGTTG	0.0734	0.502	0.336	-0.0704	-0.0372	1.47	0.373	0.84	0.204	1.4	1.42	0.949	0.676	0.457	0.675	2.69	0.339	1.07
CAAACTAGGTCACAGATGTCAAAGTCCGTGCGTA	8.74	8.85	3.45	2.75	2.09	2.47	0.19	3.24	1.17	4.17	3.51	4.42	4.89	2.36	3.86	3.36	1.68	1.91
ATATGTAGGTTATCGGGTCAATCAGTTTGCGCAT	7.94	7.57	3.15	2.14	2.33	3.64	3.23	4.04	1.3	2.86	3.02	3.59	2.68	1.45	3.75	3.3	2.53	2.85
TTAATGAGGTTATAAGATCAGGGAACGTTGCAAA	2.84	2.61	1.48	1.53	0.917	1.11	0.494	1.66	1.23	1.27	0.668	1.59	1.01	1.63	2.13	2.04	0.52	0.74
TTACCAAGGTGATAGGTCGTTGATGCACGCCTTG	1.07	2.82	0.428	0.413	1.26	0.611	-0.14	1.36	-0.163	1.07	0.852	0.727	0.286	-0.12	1.51	1.25	0.482	0.256
CCGAGTAGGTTATGGAGCATTCAGGCAACGGTGA	3.11	2.34	-1.14	-0.703	0.952	-0.208	0.0693	0.144	0.512	0.499	0.461	0.362	0.489	0.355	0.308	0.145	0.277	0.244
CGTCCAAGGTCAGAGAGGTCCGTGAATGCCGAGT	2.12	2.18	-0.282	-0.705	1.61	3.03	1.11	2.98	0.291	4.67	3.81	4.45	5.28	2.56	3.48	3.5	1.77	2.04
GCAGTCAGGTGAAACGCAGGTAACTCAGGGTGGC	1.84	0.996	-0.763	-0.908	-0.83	-0.443	-0.701	0.159	-1.13	1.03	0.205	0.634	0.376	-0.235	0.237	1.8	0.308	-0.682
TTACTAAGGTGAAAGGTCGTTGATGCACGCCTTG	4.24	5.63	1.41	1.35	2.47	4.61	0.84	6.79	0.463	3.51	3.02	4.74	2.37	1.45	6.58	4	2.17	1.78
CCGACTGGGGCATAAGGTTGCCATAAGCCAGCCC	2.51	2.07	-0.622	-1.53	-0.22	-0.532	-0.499	0.0769	-0.329	0.569	0.294	0.249	0.278	-0.617	-0.0266	0.276	-0.00565	-0.0503
TGACCAAGGTGAAAGGTCGTTGATGCACGCCTTG	2.01	4.8	0.518	-0.282	1.58	3.75	-0.00693	5.22	-0.166	3.03	2.49	4.18	2.09	0.0698	5.72	3.35	0.487	1.31
TCGTGTAGGTTAGTCGGGGCATTCAGCCAACATA	2.15	1.92	-0.257	-0.153	0.862	0.845	0.707	0.886	0.866	0.996	1.23	0.373	0.49	1.14	0.427	1.55	0.941	1.28
TCAGACAGGTGACGGTAACTCAGGTACGCAGTCG	2.24	1.37	0.209	0.0566	0.126	0.109	-0.211	0.171	0.103	0.885	0.517	0.188	0.328	0.683	0.84	0.492	0.00718	-0.0333
ATATGTAGGTTACATCCGGGTCAATCAGGCTATG	6.83	7.41	2.24	2	1.63	2.93	0.984	3.51	0.955	2.32	3.12	3.95	2.2	0.665	3.37	3.8	2.33	1.72
